Source: PubChem BioAssay
Inconclusive results are not listed. Calls of active or inactive are those of the source.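 How the source made its calls, unless noted: active means response below a set limit, under 55% cells CD8-positive and vesicle-bound, and CD8 cells' 90th-percentile brightness under 279; inactive means the rest.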

Columns and labels:
[1] = yeast TOR pathway RPL19A-GFP modulators, primary screen, cell-based, S. cerevisiae, multiplex flow cytometry (AID 1862; in the data active means percent of DMSO control GFP below about 86%;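 further: lower values mimic rapamycin by blocking the RPL19A rise seen in DMSO cells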); settings: S. cerevisiae RPL19A-GFP strain, flow cytometry fluorescence, 3 h; at 10 µM; stronger effect = lower value
[2] = modulators of CIT2-GFP expression in yeast, primary screen, S. cerevisiae, GFP fusion, multiplex flow cytometry (AID 1870;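 active means percent response above a set limit, the screen-wide mean plus 3 SD, cut at about 130% in these data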;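 further: barcoded CIT2-GFP strain pooled with four other GFP strains with rapamycin as positive control; median GFP fluorescence per well over plate mean of DMSO wells so 100% = DMSO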); settings: 3 h, at 10 µM, stronger effect = higher value
[3] = modulators of LAP4-GFP expression in yeast, primary screen, S. cerevisiae, multiplex flow cytometry (AID 1873;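 active means GFP signal, as percent of the solvent control, above the screen mean plus 3 SD, about 149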); settings: 3 h, at 10 µM, stronger effect = higher value
[4] = modulators of AGP1-GFP expression in yeast TOR pathway, primary screen, cell-based, multiplex flow cytometry, S. cerevisiae (AID 1887;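 active means GFP signal above the screen-wide mean plus 3 SD, that is over about 124.5% of the solvent control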;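 further: AGP1-GFP fusion strain of S. cerevisiae within a five-strain barcoded multiplex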); settings: 3 h, at 10 µM, stronger effect = higher value
[5] = inhibitors of CD8+ T cell-vesicle binding, pilot screen, LFA-1/ICAM-1 modulator project, MLPCN validation set, flow cytometry (AID 2523); settings: 2C mouse CD8+ T cells, at 7 µM, stronger effect = lower value; double positive events: measured here: CD8+/vesicle+ event percentage;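 on vesicle binding response: mean PE anti-B7-1 fluorescence of CD8+ cells relative to row control; 100% = QL9-loaded vesicles with DMSO vehicle in the same plate row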
[6] = biological target: Integrin beta-1 (Homo sapiens) + Integrin alpha-4 (Homo sapiens) (UniProt P13612+P05556); test: inhibition of HUTS-21 binding to VLA-4, pilot screen, VLA-4 allosteric modulator project, U937 cells, HUTS-21 mAb, flow cytometry, validation set (AID 2674;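 active means inhibition above 50%, about 3 SD of the validation set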;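 further: antibody binding induced by the VLA-4 ligand LDV present at three times its Kd; 0% = LDV ligand with antibody and no compound and 100% = antibody without LDV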); settings: HUTS-21 LIBS mAb binding, at 6.7 µM, stronger effect = higher value, binding induced by LDV ligand
[7] = superoxide lowering in aged yeast cells, pilot screen, validation compound set (AID 2706;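 active means superoxide response below 65% of plate, a cut near 3 SD across the whole screen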;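 further: yeast exposed to compound for one week at 30 degrees C before staining; 100% = mean of all compound wells on the same plate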); settings: S. cerevisiae aging, superoxide DHE fluorescence; at 10 µM, stronger effect = lower value
[8] = biological target: Beta-adrenergic receptor kinase 1 (Homo sapiens) (UniProt P25098); test: GRK2 binders displacing RNA aptamer, biochemical, validation, human GRK2, bead flow cytometry (AID 488806;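 active means aptamer binding inhibition above 30%, about 3 SD of noise from non-fluorescent compounds; inactive means inhibition at or below 30%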); settings: bead-bound GRK2, FAM-aptamer displacement, at 10 µM, stronger effect = higher value
[9] = biological target: Beta-2 adrenergic receptor (Homo sapiens) (UniProt P07550); test: beta2AR agonists driving receptor internalization, pilot screen, cell-based, FAP fluorogen, flow cytometry, validation set (AID 504459;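 active means percent response above 42, roughly 3 SD of non-fluorescent test compounds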;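 further: agonist-driven loss of surface beta2AR via internalization measured by FAP dye flow cytometry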); settings: Am2.2-beta2AR cells, FAP surface receptor flow cytometry; at 10 µM; stronger effect = higher value
[10] = biological target: AP-2 complex subunit beta (Homo sapiens) (UniProt P63010); test: inhibitors of arrestin peptide binding to AP2, pilot screen, biochemical, validation set, GST-AP2 beads, flow cytometry (AID 504541;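 active means inhibition above 54%, about 3 SD of non-fluorescent compounds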;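 further: AP2 carries R879A mutation and is captured from E. coli lysate; bead-bound FITC arrestin peptide fluorescence measuring arrestin peptide binding to AP2; 0% = DMSO wells and 100% = excess unlabeled arrestin peptide control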); settings: FITC arrestin peptide, at 10 µM, stronger effect = higher value, AP2 beta2 appendage fragment, R879A mutant
[11] = yeast V-ATPase proton transport modulators, S. cerevisiae, pHLuorin, HTS validation (AID 504600; in the data active means response above about 15%;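 further: plate controls were DMSO for no effect and reference compound for full effect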); settings: S. cerevisiae pHLuorin cytosolic pH, at 10 µM, stronger effect = higher value
[12] = system: anti-desmoglein-3 scFv antibody binding to human DSG3; test: inhibitors of anti-DSG3 scFv binding to DSG3, pilot screen, biochemical, validation compound set, bead-based, flow cytometry (AID 588368;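 active means binding below the plate cutoff, the plate median minus 3 SD, with a reading above zero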;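 further: signal is the median channel fluorescence of bead-bound GFP antibody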); settings: Protein G beads, DSG3-Fc, scFv-GFP binding, at 10 µM, stronger effect = lower value
[13] = inhibitors of fungal efflux pumps CDR1, CDR2, MDR1, pilot screen, validation compound set, multiplex, phenotypic (AID 588506;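 active means efflux inhibition above 0.42, the validation set average plus 4 SD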;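 further: Nile Red retained in cells so higher fluorescence means more efflux inhibition; 0 = negative control wells and 1 = enniatin B 25 µM full block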); settings: S. cerevisiae pump-expressing triplex, Nile Red efflux flow cytometry; at 10 µM; stronger effect = higher value; the pumps come from Candida albicans
[14] = biological target: ATP-binding cassette sub-family B member 6 (Homo sapiens) (UniProt Q9NP58); test: ABCB6 transporter inhibitors, pilot screen, K562-ABCB6 cells, flow cytometry, validation set (AID 588550;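 active means inhibition above the screen-wide mean plus 3 SD, about 51%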;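 further: 0% = DMSO wells and 100% = benzethonium chloride 70 µM positive control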); settings: K562-ABCB6 porphyrin accumulation, 1 h, at 10 µM, stronger effect = higher value
[15] = promoters of myeloid differentiation in arrested cells, primary screen, cell-based, GFP/MAC1 double positive, flow cytometry, validation set (AID 588685;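 active means differentiation response of at least 50%, scaled between solvent and reference control, from cells with both markers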;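 further: compound exposure lasts four days before antibody staining and flow analysis; 0% = DMSO wells and 100% = 5 µM fulvestrant positive control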); settings: ER-HoxA9 marrow cells, stronger effect = higher value, normalized: vehicle 0, fulvestrant 100
[16] = modulators of MEP2-GFP levels in yeast, primary screen, S. cerevisiae, multiplex flow cytometry (AID 1867;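 active means GFP response, as percent of the DMSO control, above the screen-wide mean plus 3 SD, about 139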;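 further: median GFP channel fluorescence of barcode-gated MEP2-GFP cells measured by flow cytometry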); settings: S. cerevisiae MEP2-GFP strain, 3 h, at 10 µM, stronger effect = higher value, 100% means same as DMSO wells
[17] = RPL19A-GFP modulators, yeast TOR pathway, confirmation, cell-based, S. cerevisiae, flow cytometry, cherry picks, mother/daughter gates (AID 2270;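 active means GFP response below 50% of the DMSO control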); settings: S. cerevisiae RPL19A-GFP strain, 3 h, at 10 µM, stronger effect = lower value, 100 = same GFP as DMSO wells
[18] = LAP4-GFP expression modulators in yeast, confirmation, cell-based, cherry picks, flow cytometry, mother/daughter gates (AID 2271;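 active means GFP response above 150% of the DMSO control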;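 further: ratio of sample to DMSO plate mean so 100% equals DMSO level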); settings: S. cerevisiae LAP4-GFP strain, 3 h, at 10 µM, stronger effect = higher value, 100 means same as DMSO control
[19] = modulators of MEP2-GFP levels in yeast, confirmation, S. cerevisiae, flow cytometry GFP, cherry picks (AID 2272;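 active means GFP response above 150% of the DMSO control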;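 further: ratio of well signal to plate DMSO mean so 100% equals DMSO level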); settings: S. cerevisiae MEP2-GFP strain, 3 h, at 10 µM, stronger effect = higher value
[20] = modulators of CIT2-GFP expression in yeast, confirmation, S. cerevisiae, GFP fusion, cherry picks, mother/daughter gates (AID 2274;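 active means GFP response above 150% of the DMSO level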); settings: S. cerevisiae CIT2-GFP strain, flow cytometry, 3 h, at 10 µM, stronger effect = higher value
[21] = measured here: daughter cell gate
[22] = measured here: mother cell gate
[23] = measured here: daughter cell gate response
[24] = measured here: mother cell gate response

Sequence of Integrin beta-1 (Homo sapiens) + Integrin alpha-4 (Homo sapiens) (P05556 whole entry, looked up): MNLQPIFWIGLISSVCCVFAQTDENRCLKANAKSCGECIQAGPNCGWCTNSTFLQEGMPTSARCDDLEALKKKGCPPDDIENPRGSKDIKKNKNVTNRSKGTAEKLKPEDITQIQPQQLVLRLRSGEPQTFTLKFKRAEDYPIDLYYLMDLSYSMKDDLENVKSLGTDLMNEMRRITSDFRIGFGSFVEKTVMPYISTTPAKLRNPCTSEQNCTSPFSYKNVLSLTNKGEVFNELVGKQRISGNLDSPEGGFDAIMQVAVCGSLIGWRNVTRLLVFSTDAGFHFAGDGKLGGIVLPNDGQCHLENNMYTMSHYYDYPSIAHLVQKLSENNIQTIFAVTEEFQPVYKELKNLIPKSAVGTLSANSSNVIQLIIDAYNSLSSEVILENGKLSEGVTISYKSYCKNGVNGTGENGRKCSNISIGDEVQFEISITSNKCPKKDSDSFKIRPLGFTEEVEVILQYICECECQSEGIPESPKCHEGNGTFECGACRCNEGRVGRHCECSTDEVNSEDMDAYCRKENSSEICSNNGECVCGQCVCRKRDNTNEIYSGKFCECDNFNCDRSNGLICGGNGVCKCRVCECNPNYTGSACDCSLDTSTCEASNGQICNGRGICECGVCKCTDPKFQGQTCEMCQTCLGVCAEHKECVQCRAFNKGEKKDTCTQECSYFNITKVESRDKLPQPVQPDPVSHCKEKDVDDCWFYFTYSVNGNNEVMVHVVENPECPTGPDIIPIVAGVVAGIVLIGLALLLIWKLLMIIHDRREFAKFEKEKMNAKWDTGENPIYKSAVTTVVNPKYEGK
Sequence of Integrin beta-1 (Homo sapiens) + Integrin alpha-4 (Homo sapiens) (P13612 whole entry, looked up): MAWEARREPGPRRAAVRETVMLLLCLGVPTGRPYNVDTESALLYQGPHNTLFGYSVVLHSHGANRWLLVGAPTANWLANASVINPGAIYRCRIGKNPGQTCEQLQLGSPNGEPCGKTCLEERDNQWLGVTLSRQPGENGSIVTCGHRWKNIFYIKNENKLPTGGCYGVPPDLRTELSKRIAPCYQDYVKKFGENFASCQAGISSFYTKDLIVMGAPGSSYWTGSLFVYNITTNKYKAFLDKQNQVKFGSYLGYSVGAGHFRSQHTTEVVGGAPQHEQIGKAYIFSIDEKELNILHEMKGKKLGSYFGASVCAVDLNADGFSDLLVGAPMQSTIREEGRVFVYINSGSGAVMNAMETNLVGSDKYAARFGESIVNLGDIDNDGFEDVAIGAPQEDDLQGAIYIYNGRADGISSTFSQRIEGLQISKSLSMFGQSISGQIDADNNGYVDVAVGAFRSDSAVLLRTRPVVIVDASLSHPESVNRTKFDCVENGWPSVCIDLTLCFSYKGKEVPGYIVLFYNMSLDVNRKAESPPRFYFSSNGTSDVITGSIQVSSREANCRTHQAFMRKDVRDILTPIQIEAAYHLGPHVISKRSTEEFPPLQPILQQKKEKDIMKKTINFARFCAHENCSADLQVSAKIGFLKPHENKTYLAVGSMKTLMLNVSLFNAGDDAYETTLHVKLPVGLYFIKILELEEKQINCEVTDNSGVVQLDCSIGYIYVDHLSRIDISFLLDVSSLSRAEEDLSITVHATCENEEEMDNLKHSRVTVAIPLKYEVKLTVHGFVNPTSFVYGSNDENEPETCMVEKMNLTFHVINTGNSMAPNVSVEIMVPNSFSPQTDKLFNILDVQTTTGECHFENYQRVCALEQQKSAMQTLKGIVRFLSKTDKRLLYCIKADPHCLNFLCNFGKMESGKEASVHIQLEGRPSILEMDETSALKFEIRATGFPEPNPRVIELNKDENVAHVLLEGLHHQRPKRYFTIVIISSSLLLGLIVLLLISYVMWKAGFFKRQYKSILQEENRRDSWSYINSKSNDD
Sequence of Beta-2 adrenergic receptor (Homo sapiens) (P07550 whole entry, looked up): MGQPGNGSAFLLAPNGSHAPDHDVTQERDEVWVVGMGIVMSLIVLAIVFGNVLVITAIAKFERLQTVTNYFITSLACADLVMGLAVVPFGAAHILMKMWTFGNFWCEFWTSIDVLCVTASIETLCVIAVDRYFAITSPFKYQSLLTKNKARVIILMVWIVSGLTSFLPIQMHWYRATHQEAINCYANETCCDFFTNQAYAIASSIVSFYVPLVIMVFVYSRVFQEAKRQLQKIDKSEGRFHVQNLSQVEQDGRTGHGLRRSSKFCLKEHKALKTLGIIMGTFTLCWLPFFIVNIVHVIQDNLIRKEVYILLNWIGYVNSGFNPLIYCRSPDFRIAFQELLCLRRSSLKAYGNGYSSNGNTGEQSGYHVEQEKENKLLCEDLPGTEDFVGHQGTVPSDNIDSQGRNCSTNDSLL
Sequence of Beta-adrenergic receptor kinase 1 (Homo sapiens) (P25098 whole entry, looked up): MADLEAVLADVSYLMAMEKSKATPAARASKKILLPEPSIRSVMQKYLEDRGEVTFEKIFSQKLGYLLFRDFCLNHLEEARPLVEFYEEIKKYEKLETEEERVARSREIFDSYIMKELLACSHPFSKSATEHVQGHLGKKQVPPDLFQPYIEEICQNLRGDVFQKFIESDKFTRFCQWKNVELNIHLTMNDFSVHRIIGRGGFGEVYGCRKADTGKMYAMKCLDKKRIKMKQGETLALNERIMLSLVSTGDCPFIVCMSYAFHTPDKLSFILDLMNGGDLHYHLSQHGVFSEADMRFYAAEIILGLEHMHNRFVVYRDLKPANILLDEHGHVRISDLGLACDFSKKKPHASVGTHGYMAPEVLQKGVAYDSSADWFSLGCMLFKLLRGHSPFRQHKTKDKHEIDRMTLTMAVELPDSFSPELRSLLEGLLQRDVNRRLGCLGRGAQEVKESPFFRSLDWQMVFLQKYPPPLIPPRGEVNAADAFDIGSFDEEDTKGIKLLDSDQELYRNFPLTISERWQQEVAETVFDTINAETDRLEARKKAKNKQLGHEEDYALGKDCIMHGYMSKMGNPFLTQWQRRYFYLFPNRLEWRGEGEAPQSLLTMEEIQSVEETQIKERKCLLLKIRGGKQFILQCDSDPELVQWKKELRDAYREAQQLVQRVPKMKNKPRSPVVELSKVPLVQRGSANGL
Sequence of ATP-binding cassette sub-family B member 6 (Homo sapiens) (Q9NP58 whole entry, looked up): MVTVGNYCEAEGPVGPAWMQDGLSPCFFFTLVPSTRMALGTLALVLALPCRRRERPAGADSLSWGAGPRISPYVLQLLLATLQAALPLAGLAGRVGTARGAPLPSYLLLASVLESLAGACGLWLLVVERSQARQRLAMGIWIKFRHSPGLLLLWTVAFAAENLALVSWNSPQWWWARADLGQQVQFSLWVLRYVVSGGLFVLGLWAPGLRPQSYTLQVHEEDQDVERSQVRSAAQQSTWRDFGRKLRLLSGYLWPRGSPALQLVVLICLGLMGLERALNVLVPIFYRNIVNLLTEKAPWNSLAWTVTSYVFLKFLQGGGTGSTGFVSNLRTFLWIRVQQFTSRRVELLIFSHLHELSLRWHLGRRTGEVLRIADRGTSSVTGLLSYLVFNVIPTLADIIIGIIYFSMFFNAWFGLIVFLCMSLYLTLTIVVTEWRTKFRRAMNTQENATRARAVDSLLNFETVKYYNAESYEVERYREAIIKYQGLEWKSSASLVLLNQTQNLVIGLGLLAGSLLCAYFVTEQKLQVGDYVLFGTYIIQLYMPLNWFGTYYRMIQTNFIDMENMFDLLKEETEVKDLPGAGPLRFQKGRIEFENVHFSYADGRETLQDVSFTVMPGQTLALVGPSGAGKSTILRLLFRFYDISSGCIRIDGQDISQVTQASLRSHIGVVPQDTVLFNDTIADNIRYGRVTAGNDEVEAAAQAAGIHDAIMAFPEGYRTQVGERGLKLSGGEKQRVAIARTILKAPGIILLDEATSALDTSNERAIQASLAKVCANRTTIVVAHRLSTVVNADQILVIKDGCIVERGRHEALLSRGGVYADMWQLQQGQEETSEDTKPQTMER
Sequence of AP-2 complex subunit beta (Homo sapiens) (P63010 whole entry, looked up, the tested form may be a part, one chain of several): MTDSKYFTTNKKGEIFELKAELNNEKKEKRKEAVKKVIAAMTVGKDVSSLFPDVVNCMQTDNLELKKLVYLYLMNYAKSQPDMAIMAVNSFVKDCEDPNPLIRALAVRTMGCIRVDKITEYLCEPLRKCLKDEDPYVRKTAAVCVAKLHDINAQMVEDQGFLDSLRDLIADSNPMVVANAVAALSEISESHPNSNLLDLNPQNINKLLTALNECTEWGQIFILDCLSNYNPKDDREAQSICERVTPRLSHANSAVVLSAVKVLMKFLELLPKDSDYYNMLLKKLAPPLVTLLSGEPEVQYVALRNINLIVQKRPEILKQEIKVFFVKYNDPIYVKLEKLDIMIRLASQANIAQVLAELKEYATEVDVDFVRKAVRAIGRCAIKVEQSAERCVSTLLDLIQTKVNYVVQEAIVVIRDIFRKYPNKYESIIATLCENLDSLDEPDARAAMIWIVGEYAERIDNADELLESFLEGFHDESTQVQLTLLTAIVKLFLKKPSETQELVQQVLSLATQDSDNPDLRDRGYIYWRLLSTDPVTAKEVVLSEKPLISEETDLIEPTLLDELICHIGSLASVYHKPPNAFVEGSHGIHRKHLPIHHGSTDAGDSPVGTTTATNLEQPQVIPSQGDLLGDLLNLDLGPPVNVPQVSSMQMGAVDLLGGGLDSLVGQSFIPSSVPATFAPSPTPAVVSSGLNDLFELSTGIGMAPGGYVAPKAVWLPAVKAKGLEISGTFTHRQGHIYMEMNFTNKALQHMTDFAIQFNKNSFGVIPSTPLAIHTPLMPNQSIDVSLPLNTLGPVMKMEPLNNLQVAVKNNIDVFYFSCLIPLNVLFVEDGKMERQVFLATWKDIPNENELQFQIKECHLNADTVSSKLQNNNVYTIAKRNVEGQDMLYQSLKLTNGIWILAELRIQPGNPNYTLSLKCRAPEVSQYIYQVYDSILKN

CC(=O)OCC1OC(n2ccc(=O)[nH]c2=O)C(O)C1O (stereo not drawn)
inactive: percent of DMSO control GFP [1] 100% | percent response of DMSO control [2] 122% | GFP response vs DMSO [3] 102% | GFP response, % of DMSO [4] 101% | vesicle binding response [5] 42.8% | inhibition [6] -12.9% | superoxide response (% of plate) [7] 97.6% | aptamer binding inhibition [8] 1% | response [9] -2% | inhibition [10] -6.88% | response [11] -3.65% | binding (% of control) [12] 97.7% | efflux inhibition (fraction of control) [13] -0.26 | inhibition [14] 9% | differentiation response [15] -1.71%
60.2%: double positive events [5]

Cc1cc(C)c2c(CCl)cc(=O)oc2c1
inactive: percent of DMSO control GFP [1] 98.7% | percent response of DMSO control [2] 107% | GFP response vs DMSO [3] 127% | GFP response, % of DMSO [4] 115% | vesicle binding response [5] 174% | inhibition [6] 33.8% | superoxide response (% of plate) [7] 93% | aptamer binding inhibition [8] -2% | response [9] -0.73% | inhibition [10] 2.3% | binding (% of control) [12] 96.2% | efflux inhibition (fraction of control) [13] 0.08 | inhibition [14] 4% | differentiation response [15] 4.86%
60.3%: double positive events [5]
active: response [11] 63.9%

C=CCc1cc(Cl)ccc1OCCOCCN(C)C
inactive: percent of DMSO control GFP [1] 103% | percent response of DMSO control [2] 108% | GFP response vs DMSO [3] 75.2% | GFP response, % of DMSO [4] 88.5% | vesicle binding response [5] 144% | inhibition [6] -4.52% | superoxide response (% of plate) [7] 98.8% | aptamer binding inhibition [8] 4% | response [9] 3.31% | inhibition [10] -5.37% | response [11] -5.95% | binding (% of control) [12] 102% | efflux inhibition (fraction of control) [13] -0.17 | inhibition [14] 1% | differentiation response [15] 16.8%
60%: double positive events [5]

CCCCC[C@H](O)/C=C/[C@@H]1[C@@H](C/C=C\CCCC(=O)OC)[C@@H](O)C[C@H]1O
59.2%: double positive events [5]
inactive: percent of DMSO control GFP [1] 97.4% | GFP response vs DMSO [16] 127% | percent response of DMSO control [2] 99.2% | vesicle binding response [5] 157% | inhibition [6] -30.4% | superoxide response (% of plate) [7] 171% | aptamer binding inhibition [8] 12% | response [9] 4.64% | inhibition [10] -11.2% | response [11] -0.57% | binding (% of control) [12] 116% | efflux inhibition (fraction of control) [13] 0.05 | inhibition [14] 13% | differentiation response [15] 2.46%

CC(Oc1ccc(Cl)cc1Cl)C(=O)NC1=NN(c2ccccc2)C(=O)C1 (stereo not drawn)
inactive: GFP response vs DMSO [17] 95.8% | GFP response relative to DMSO [18] 101% | GFP response vs DMSO [19] 98.3% | GFP response, % of DMSO [20] 98.3%
97.3%: GFP response, % of DMSO [20, 22]
96.4%: GFP response vs DMSO [17, 22]
98.9%: GFP response vs DMSO [17, 21]
101%: GFP response relative to DMSO [18, 23]
98.3%: GFP response relative to DMSO [18, 24]
99.1%: GFP response, % of DMSO [20, 21]

CCOC(=O)c1ccc(NC(=O)CCc2nc(-c3cccc(C)c3)no2)cc1
101%: GFP response relative to DMSO [18, 23] | GFP response relative to DMSO [18, 24]
99.1%: GFP response, % of DMSO [20, 22]
98.8%: GFP response vs DMSO [17, 22]
inactive: GFP response vs DMSO [17] 97.8% | GFP response relative to DMSO [18] 102% | GFP response vs DMSO [19] 106% | GFP response, % of DMSO [20] 102%
102%: GFP response, % of DMSO [20, 21]
98.5%: GFP response vs DMSO [17, 21]

Cc1ccc(C2=NOC(=O)/C2=C\c2ccc(C)o2)cc1
90.8%: GFP response vs DMSO [17, 22]
active: GFP response relative to DMSO [18] 230%
87.3%: GFP response, % of DMSO [20, 21]
72.8%: GFP response, % of DMSO [20, 22]
134%: GFP response relative to DMSO [18, 23]
89.7%: GFP response vs DMSO [17, 21]
inactive: GFP response vs DMSO [17] 101% | GFP response vs DMSO [19] 110% | GFP response, % of DMSO [20] 87.2%
224%: GFP response relative to DMSO [18, 24]
